# Experimental data reported in PubChem BioAssay (EPA / NIEHS).
# Activity calls are given as the source filed them. How the source made its calls: active means hit-call score of the fitted dose curve at least 0.9, where 1 is the maximum; inactive means score below 0.9.
# Read-out: Vascular cell adhesion molecule 1 (VCAM1), VCAM1 (gene 7412)
# Assay: BSK_hDFCGF_VCAM1: BioMAP Diversity Plus: hDFCGF Assay for Vascular cell adhesion molecule 1 (VCAM1) Biomarker Activity (AID 2283065);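 on AC50: VCAM-1 protein level quantified by ELISA after 24 h chemical exposure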
# Settings: primary human foreskin fibroblasts; actives raise or lower the signal
# Procedure, shortened: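 ELISA readout of VCAM-1 on human dermal fibroblast primary cultures, 24 h after chemical exposure. Gain or loss of signal fitted in both directions against DMSO baseline.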
SMILES,outcome,AC50
Cc1c(-c2cccnc2)c2ccccc2n1CCCCC(=O)O,inactive,
CC[C@H]1CC[C@H](NCc2cc3c(cc2OC)[C@H]2C[C@H]2C(=O)N3C)[C@H](c2ccccc2)N1,inactive,
CCOCCOCCOCCO,inactive,
Cn1c(=O)cc(Oc2ccc(F)cc2F)c2cnc(NCC(C)(C)O)nc21,,0.92 µM (active)
CC[C@H](C)C(=O)O[C@H]1C[C@@H](C)C=C2C=C[C@H](C)[C@H](CC[C@@H]3C[C@@H](O)CC(=O)O3)[C@H]21,,29.8 µM (active)
CCN(C(=O)c1cc(C)cc(OC[C@H](C)Nc2ccncc2)c1)C(C)C,inactive,
Cc1ccc(S(=O)(=O)O)cc1C,inactive,
C[C@](N)(Cc1ccc(O)c(O)c1)C(=O)O,,20 µM (active)
CC(C)CCCCCCOC(=O)c1ccc(C(=O)OCCCCCCC(C)C)c(C(=O)OCCCCCCC(C)C)c1,inactive,
O=C(O)CCN(C1(C(=O)NO)CCCC1)S(=O)(=O)c1ccc(Oc2ccc(F)cc2)cc1,inactive,
CC(C)CCCCCCCOC(=O)CCCCC(=O)OCCCCCCCC(C)C,inactive,
CNCc1ccc(NC(=O)c2c[nH]c3c2C(=O)CCC3)cc1,inactive,
Cc1ccc(N)cc1O,inactive,
Cc1[nH]cnc1C[C@H]1CCc2c(C)c3ccccc3n2C1=O,inactive,
CCCCC(CC)COC(=O)c1ccc(C(=O)OCC(CC)CCCC)cc1 (stereo not drawn),inactive,
CC(C)CC(C)(O)C#CC(C)(O)CC(C)C (stereo not drawn),inactive,
O=C(O)CC(O)C(=O)O (stereo not drawn),inactive,
COc1cccc(-c2ccc(/C=C\CN3CCCCCC3)cc2Cl)c1,,30.5 µM (active)
CN(C)c1ccc(N=NS(=O)(=O)O)cc1,,3.79 µM (active)
COC(=O)CC(=O)OC,inactive,
CCOC(=O)CC(CC(=O)OCC)(OC(C)=O)C(=O)OCC,inactive,
CC(C)=CCCC(C)=CC=O,inactive,
O=C(OC[C@H]1O[C@@H](OC(=O)c2cc(O)c(O)c(OC(=O)c3cc(O)c(O)c(O)c3)c2)[C@H](OC(=O)c2cc(O)c(O)c(OC(=O)c3cc(O)c(O)c(O)c3)c2)[C@@H](OC(=O)c2cc(O)c(O)c(OC(=O)c3cc(O)c(O)c(O)c3)c2)[C@@H]1OC(=O)c1cc(O)c(O)c(OC(=O)c2cc(O)c(O)c(O)c2)c1)c1cc(O)c(O)c(OC(=O)c2cc(O)c(O)c(O)c2)c1,,3.31 µM (active)
CC(C)=CCCC(C)CCO (stereo not drawn),inactive,
CCCCCCCCO,inactive,
CC(C)=CCC/C(C)=C\CO,inactive,
Clc1nc(Cl)c(Cl)c(Cl)c1Cl,inactive,
CC(O)CN(CCN(CC(C)O)CC(C)O)CC(C)O (stereo not drawn),inactive,
CCc1cc(SCc2sc(-c3ccc(C(F)(F)F)cc3)nc2CN2CCN(c3ccc(OC)cc3)CC2)ccc1OCC(=O)O,,3.57 µM (active)

# Read-out: Plasminogen activator inhibitor-1 (PAI1), SERPINE1 (gene 5054)
# Assay: BSK_hDFCGF_PAI1: BioMAP Diversity Plus: hDFCGF Assay for Plasminogen activator inhibitor-1 (PAI1) Biomarker Activity (AID 2283066)
# Settings: primary human foreskin fibroblasts; actives raise or lower the signal
# Procedure, shortened: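 Fibroblasts from human foreskin were treated with test chemical. After 24 h, PAI-1 was measured by ELISA. Activity was fitted in both directions relative to DMSO.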
SMILES,outcome,AC50
Cc1c(-c2cccnc2)c2ccccc2n1CCCCC(=O)O,inactive,
CC[C@H]1CC[C@H](NCc2cc3c(cc2OC)[C@H]2C[C@H]2C(=O)N3C)[C@H](c2ccccc2)N1,inactive,
CCOCCOCCOCCO,inactive,
Cn1c(=O)cc(Oc2ccc(F)cc2F)c2cnc(NCC(C)(C)O)nc21,inactive,
CC[C@H](C)C(=O)O[C@H]1C[C@@H](C)C=C2C=C[C@H](C)[C@H](CC[C@@H]3C[C@@H](O)CC(=O)O3)[C@H]21,,31.9 µM (active)
CCN(C(=O)c1cc(C)cc(OC[C@H](C)Nc2ccncc2)c1)C(C)C,inactive,
Cc1ccc(S(=O)(=O)O)cc1C,inactive,
C[C@](N)(Cc1ccc(O)c(O)c1)C(=O)O,inactive,
CC(C)CCCCCCOC(=O)c1ccc(C(=O)OCCCCCCC(C)C)c(C(=O)OCCCCCCC(C)C)c1,inactive,
O=C(O)CCN(C1(C(=O)NO)CCCC1)S(=O)(=O)c1ccc(Oc2ccc(F)cc2)cc1,inactive,
CC(C)CCCCCCCOC(=O)CCCCC(=O)OCCCCCCCC(C)C,inactive,
CNCc1ccc(NC(=O)c2c[nH]c3c2C(=O)CCC3)cc1,inactive,
Cc1ccc(N)cc1O,inactive,
Cc1[nH]cnc1C[C@H]1CCc2c(C)c3ccccc3n2C1=O,inactive,
CCCCC(CC)COC(=O)c1ccc(C(=O)OCC(CC)CCCC)cc1 (stereo not drawn),inactive,
CC(C)CC(C)(O)C#CC(C)(O)CC(C)C (stereo not drawn),inactive,
O=C(O)CC(O)C(=O)O (stereo not drawn),inactive,
COc1cccc(-c2ccc(/C=C\CN3CCCCCC3)cc2Cl)c1,,25.3 µM (active)
CN(C)c1ccc(N=NS(=O)(=O)O)cc1,inactive,
COC(=O)CC(=O)OC,inactive,
CCOC(=O)CC(CC(=O)OCC)(OC(C)=O)C(=O)OCC,inactive,
CC(C)=CCCC(C)=CC=O,inactive,
O=C(OC[C@H]1O[C@@H](OC(=O)c2cc(O)c(O)c(OC(=O)c3cc(O)c(O)c(O)c3)c2)[C@H](OC(=O)c2cc(O)c(O)c(OC(=O)c3cc(O)c(O)c(O)c3)c2)[C@@H](OC(=O)c2cc(O)c(O)c(OC(=O)c3cc(O)c(O)c(O)c3)c2)[C@@H]1OC(=O)c1cc(O)c(O)c(OC(=O)c2cc(O)c(O)c(O)c2)c1)c1cc(O)c(O)c(OC(=O)c2cc(O)c(O)c(O)c2)c1,,6.1 µM (active)
CC(C)=CCCC(C)CCO (stereo not drawn),inactive,
CCCCCCCCO,inactive,
CC(C)=CCC/C(C)=C\CO,inactive,
Clc1nc(Cl)c(Cl)c(Cl)c1Cl,inactive,
CC(O)CN(CCN(CC(C)O)CC(C)O)CC(C)O (stereo not drawn),inactive,
CCc1cc(SCc2sc(-c3ccc(C(F)(F)F)cc3)nc2CN2CCN(c3ccc(OC)cc3)CC2)ccc1OCC(=O)O,,3.17 µM (active)
